TGFb inhibitor: blocks TGF-b signaling | HepG2 CAGA-GFP TGF-b/SMAD3 reporter, GFP fluorescence, 18 h; TGF-beta stimulated, 500 pg/mL final | Potency, µM (doses to about 46.1 µM), for inactives: at the top dose activity, negative = inhibition, usual class: inhibitors | 1.2% of 410,000 active; note: potency is the fitted concentration of half-maximal effect; % is set by controls: 0 for no effect and ±100 for the full control effect; nearly all actives have a fitted effect of over 65% in size
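HEPG2 CAGA-GFP, 1000 cells/well; 2 h settle, 37 C; cpd via pin tool; TGF-b 500 pg/mL final; 18 h, 37 C; GFP imaging ex488/em500-530; %Activity normalised to -TGF-b and +DMSO controls; CRC fit, curve class.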
ATXN2 expr inh: ATXN2 expression inhibition. HEK-293 ATXN2-luciferase reporter, luminescence, 24 h. Potency, µM (series often up to 57 µM), for the others: top-dose activity change, negative = inhibition, most hits filed as inhibitors. 0.72% of 360,000 active. AID 1745845; note: potency is the fitted concentration of half-maximal effect; % is set by controls: 0 for no effect and ±100 for the full control effect; nearly all actives have a fitted effect of over 55% in size
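ATXN2-luciferase reporter cells (luciferase flanked by upstream and downstream ATXN2 gene portions) were treated 24 h at 37 °C with compounds at up to 57 uM. SteadyGlo luminescence gave expression; GF-AFC fluorescence gave viability.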
DRD3 antagonist: antagonists of human D3 dopamine receptor; P35462; D3R cells, DiscoveRx beta-arrestin luminescence, antagonist mode; stronger effect = lower value; max response, negative = inhibition, %; 2.5% of 360,000 active; AID 652054; in the data active = max response below about -50%; inconclusive = no clear call, values can overlap the other calls; note: % is set by controls: 0 for no effect and ±100 for the full control effect
Target sequence (P35462 whole entry, looked up): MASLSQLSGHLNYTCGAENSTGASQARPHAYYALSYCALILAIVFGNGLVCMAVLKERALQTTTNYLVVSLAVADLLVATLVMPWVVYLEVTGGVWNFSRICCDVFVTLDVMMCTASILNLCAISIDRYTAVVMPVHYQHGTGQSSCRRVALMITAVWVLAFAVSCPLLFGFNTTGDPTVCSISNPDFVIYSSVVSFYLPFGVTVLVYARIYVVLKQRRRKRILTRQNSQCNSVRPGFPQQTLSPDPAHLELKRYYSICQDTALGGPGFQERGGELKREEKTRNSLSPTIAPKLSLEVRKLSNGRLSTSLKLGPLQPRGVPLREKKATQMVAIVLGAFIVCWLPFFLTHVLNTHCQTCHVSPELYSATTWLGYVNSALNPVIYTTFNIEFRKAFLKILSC
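Cells expressing the human receptor were seeded at 1500 cells/well, incubated overnight at 37 degrees C in 5% CO2, then exposed to library compounds with dopamine controls for 90 minutes at 37 degrees C before luminescent detection.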
DRD3 agonist: agonists of human D3 dopamine receptor; P35462; D3R DiscoveRx beta-arrestin cells, luminescence, 90 min; max activation, %; 0.58% of 410,000 active; AID 652048; in the data active = max activation above about 30%; note: 0% is about no effect
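Agonist-mode cell screen: cells plated at 1500/well and incubated overnight at 37 °C, then exposed to library compounds for 90 min at 37 °C. Detection reagent was added for 30–60 min at room temperature, and luminescence was read.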
S2 tox: viability counter-screen for ATXN expression inhibitors. S2 cells (HEK-293 line with an ATXN2-luciferase reporter) viability, CellTiter-Fluor protease fluorescence, 24 h. Potency, µM (highest dose often 56.7 µM), most hits filed as cytotoxic. 0.49% of 400,000 active. AID 651635; note: potency is the fitted concentration of half-maximal effect; nearly all actives have a fitted effect of over 40% in size
HepG2 viability: HepG2 cytotoxicity, counter-screen for TGF-b inhibitors; HepG2 CAGA-GFP viability, ATP luminescence, 18 h; Potency, µM (series often up to 46.1 µM), without a hit: at the top dose activity change, negative = cytotoxicity, actives largely listed as cytotoxic; 0.76% of 410,000 active; note: potency is the fitted concentration of half-maximal effect
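HepG2 CAGA-GFP cells (1000/well, DMEM with 1% FBS) received compound, then TGF-beta at 500 pg/mL final, and were incubated 18 hours at 37 degrees C. Viability was read by CellTiter-Glo luminescence. Media-only wells were set as complete cell-killing and DMSO as no toxicity.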
* = called active by the depositor. Hits are enriched below; roughly 4.8% of the tested compounds scored in any of these assays. Unless noted, calls come from the whole dose curve; as a rule, active = well fitted curve in the direction sought with a large enough effect; inconclusive = small, poorly fitted or top-dose-only effect, or another doubt; inactive = no such curve, though single readings can be large; an effect the other way counts as inactive or inconclusive.

`c1ccc(N2CCN(c3nc(NCc4ccco4)c4ccccc4n3)CC2)cc1` gave TGFb inhibitor inconclusive, ATXN2 expr inh inconclusive, DRD3 antagonist -21, DRD3 agonist -17, S2 tox inconclusive and HepG2 viability -60%.
`Cc1cc(NCc2ccccn2)n2nc(C)c(-c3ccc(Cl)cc3)c2n1` gave TGFb inhibitor inconclusive, ATXN2 expr inh inconclusive, DRD3 antagonist -27, DRD3 agonist -3, S2 tox inactive and HepG2 viability 14µM*.
For Cc1ccc(C)c(CN2C(=O)c3ccccc3S(=O)c3ccc(C(=O)NCc4ccco4)cc32)c1 (configuration not stated) the results were TGFb inhibitor -10%, ATXN2 expr inh -15%, DRD3 agonist -10, S2 tox inactive and HepG2 viability -37%.
Screening COCCOC(=O)c1c(C)oc2ccc(NS(=O)(=O)c3ccccc3)cc12 returned TGFb inhibitor -2%, ATXN2 expr inh -3%, DRD3 antagonist 15, DRD3 agonist 0, S2 tox inactive and HepG2 viability -7%.
Screening CC1CCN(c2oc(-c3cccs3)nc2S(=O)(=O)c2ccc(Cl)cc2)CC1 returned TGFb inhibitor inconclusive, ATXN2 expr inh -8%, DRD3 agonist -4, S2 tox inactive and HepG2 viability -4%.
Screening C=CC[C@H](CC(=O)N(CCO)Cc1ccccc1)C(=O)N[C@H](COC(=O)[C@H](CC=C)CC(=O)OC(C)(C)C)Cc1ccccc1 returned TGFb inhibitor inconclusive, ATXN2 expr inh -2%, DRD3 antagonist -23, DRD3 agonist -2, S2 tox 22µM* and HepG2 viability 1%.
CCC(=O)OCc1cnc(C)c2oc(=O)c(C(=O)Nc3ccc(CC)cc3)cc12 was read as TGFb inhibitor inconclusive, DRD3 agonist -16 and HepG2 viability -70%.
For CCc1ccc(C2=NNC(=Nc3cccc(S(=O)(=O)N(C)C)c3)SC2)cc1 the results were TGFb inhibitor 13µM*, ATXN2 expr inh inconclusive, DRD3 antagonist -12, DRD3 agonist 1, S2 tox inconclusive and HepG2 viability -41%.
Screening COc1ccc(-c2noc(CCC(=O)N3CCN(c4cccc(OC)c4)CC3)n2)cc1 returned TGFb inhibitor -5%, ATXN2 expr inh 0%, DRD3 antagonist 102, DRD3 agonist 44*, S2 tox inactive and HepG2 viability -24%.
`Cc1ccc([N+](=O)[O-])cc1NC(=O)CCCOc1ccccc1` gave TGFb inhibitor inconclusive, ATXN2 expr inh -3%, DRD3 antagonist -64*, DRD3 agonist -1, S2 tox inactive and HepG2 viability 0%.
For COc1ccc(N=Nc2ccc(O)c3ncccc23)cc1 the results were TGFb inhibitor inconclusive, DRD3 antagonist -76*, DRD3 agonist -23, S2 tox inconclusive and HepG2 viability -4%.
`CN(C)c1ccc(C=O)c(O)c1` gave TGFb inhibitor 12% and HepG2 viability 23%.
For Cc1ccc(C(=O)NCC(=O)OCCCn2c(=O)[nH]c3ccccc32)cc1 the results were TGFb inhibitor 1%, ATXN2 expr inh 1%, DRD3 antagonist 7, DRD3 agonist 4, S2 tox inactive and HepG2 viability -7%.
For Nc1ccc(-c2c3ccc(=O)cc-3oc3cc(O)ccc23)cc1C(=O)O the results were TGFb inhibitor inconclusive, ATXN2 expr inh -5%, DRD3 antagonist -55*, DRD3 agonist -16, S2 tox inactive and HepG2 viability -17%.
Cn1cnc([N+](=O)[O-])c1Sc1nc2ccccc2[nH]1 was read as TGFb inhibitor -2%, ATXN2 expr inh inconclusive, DRD3 antagonist -54*, DRD3 agonist -20, S2 tox inconclusive and HepG2 viability 3%.
`C/C(=N\NC(=O)c1cc(C)nc2ccccc12)c1ccccn1` gave TGFb inhibitor 4µM*, ATXN2 expr inh inconclusive, DRD3 antagonist -74*, DRD3 agonist -15, S2 tox inconclusive and HepG2 viability -37%.
For COc1ccc(NC(=O)c2cnn(-c3ccccc3)c2C)c(OC)c1 the results were TGFb inhibitor 4%, ATXN2 expr inh -3%, DRD3 antagonist -61*, DRD3 agonist 0, S2 tox inactive and HepG2 viability -17%.
`CCOc1ccc(C(=O)c2cn(CC(=O)Nc3cc(OC)cc(OC)c3)c3ccc(F)cc3c2=O)cc1` gave TGFb inhibitor -7%, ATXN2 expr inh 4%, DRD3 agonist -13, S2 tox inactive and HepG2 viability -13%.
`COc1cc(F)ccc1-c1csc(C(O)(c2ccccc2)C(F)(F)F)n1` (configuration not stated) gave TGFb inhibitor inconclusive, ATXN2 expr inh inconclusive, DRD3 antagonist 0, DRD3 agonist -7, S2 tox inconclusive and HepG2 viability 22µM*.
For CN1CCCc2cc(/C=C/c3ccnc4ccccc34)ccc21 the results were TGFb inhibitor 118% and HepG2 viability -55%.
Screening CCC(C(=O)NCCc1ccc(OC)c(OC)c1)n1nc(C)c2sc3ccccc3c2c1=O (configuration not stated) returned TGFb inhibitor inconclusive, DRD3 agonist -3 and HepG2 viability -9%.
Screening O=c1[nH]c(SCc2ccccc2)nc2c1CCCC2 returned TGFb inhibitor 1%, ATXN2 expr inh -4%, DRD3 agonist 10, S2 tox inactive and HepG2 viability -2%.
`C(=C\c1ccccc1)/CN1CCN(C(c2cccs2)c2nnnn2C2CCCC2)CC1` (configuration not stated) gave TGFb inhibitor inconclusive, ATXN2 expr inh -30%, DRD3 antagonist -86*, DRD3 agonist -15, S2 tox inconclusive and HepG2 viability -15%.

Assay outcomes: PubChem BioAssay, National Center for Advancing Translational Sciences (NCATS)
